Compound activity (PubChem)
Compounds with a hit are over-represented: about 11% of the library has one in this group of screens.
AMA1 RON2 block – AMA1-RON2 (P. falciparum) interaction inhibition. AID 720542. 0.2% of 360,000 active. Potency, µM (doses to about 58.2 µM), most hits filed as inhibitors. AlphaScreen AMA1-biotinylated RON2 peptide binding; further: nearly all actives have a fitted effect of over 45% in size
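AMA1 (3D7) with his tag at 25 nM final met compounds first, then biotinylated RON2 peptide at 25 nM; detection used donor plus acceptor beads, 10 µg/mL apiece, read by AlphaScreen after 30 min at room temperature.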
Sm TGR inh – inhibitors of Schistosoma mansoni thioredoxin glutathione reductase | purified TGR, DTNB reduction, TNB absorbance 405 nm | 3% of 360,000 active | Potency, µM (top dose mostly 114 µM), actives largely listed as inhibitors | AID 485364 | Q962Y6; further: nearly all actives have a fitted effect of over 60% in size
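TGR 20 nM + NADPH 100 uM (dispensed conc.), cpd preinc 15 min RT; start with NADPH (500 uM addition) then DTNB (15 mM addition). Kinetic TNB absorbance, 405 nm filter. Four-parameter Hill fit across titration.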
Pf growth 48h – inhibits P. falciparum growth in the first generation, 48 h; 5.9% of 310,000 active; Potency, µM (top dose mostly 28.7 µM), actives largely listed as inhibitors; AID 504832; P. falciparum luciferase growth in erythrocytes, 48 h
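Luciferase-expressing P. falciparum in infected erythrocytes (2% hematocrit, 0.1% parasitemia final) in RPMI 1640/0.5% Albumax were exposed to compound for 48 hours at 37 C, 5% CO2; growth read as luminescence.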
Pf growth 96h – P. falciparum growth inhibition at 96 hour, primary screen for plastid delayed-death inhibitors | Potency, µM (titrated, usually from 28.7 µM), hits mostly inhibitors | P. falciparum luciferase reporter growth, 96 h | AID 504834 | 6.9% of 320,000 active
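Parasite growth measured via integrated firefly luciferase reporter in P. falciparum. Infected erythrocytes at 2% hematocrit, 0.05% parasitemia final were treated 96 hours at 37 C under 5% CO2, and luminescence was read.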
NS1 function inh – inhibitors of influenza NS1 protein function; 0.4% of 270,000 active; Potency, µM (top dose mostly 46.1 µM); AID 2326; calls by dose curve; further: actives are rising curves; nearly all actives have a fitted effect of over 50% in size
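Read-out: OD600 growth recovery of NS1-expressing budding yeast. Cells grown overnight at 30C in -URA glucose medium, washed, resuspended and diluted 1:100 in 2% galactose assay medium, pH 6.0. Same strain lacking NS1 served as positive control.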
A number is an active result; . = inactive; ? = inconclusive; / = no result given; ! = not confirmed by another sample; [ ] = remark or other dose. Unless noted, the call rests on the fitted dose curve; in most records, active means well fitted curve in the direction sought with a large enough effect; inconclusive means small, poorly fitted or top-dose-only effect, or another doubt; inactive means no such curve, though single readings can be large; an effect the other way counts as inactive or inconclusive.

SMILES | AMA1 RON2 block | Sm TGR inh | Pf growth 48h | Pf growth 96h | NS1 function inh
C=CCN(c1ccccc1)S(=O)(=O)c1cccc(C(=O)Oc2ccc3c(C)cc(=O)oc3c2)c1 | . | . | . | . | ?
CN(C)CCCNC(=O)C(=O)NCC1OCCN1S(=O)(=O)c1cc(F)ccc1F (centres undefined) | . | / | / | / | /
CCCOc1ccc(C2c3c(oc4ccccc4c3=O)C(=O)N2CCCN2CCOCC2)cc1 (centres undefined) | . | 35.5µM | ? | ? | .
CCOc1ccc2[nH]cc(C(=O)O)c(=O)c2c1 | . | . | . | / | .
O=C1Nc2ccccc2N(O)N1c1cc(-c2ccccc2)[nH]n1 | . | . | . | . | /
C#CCn1ccc(O)c(Cc2ccccc2)c1=O | . | . | . | . | .
COc1ccc(NC(=O)NCCN2CCN(c3cc(OC)ccc3OC)CC2)cc1 | . | . | . | . | .
Cc1cc(N2CCN(C(=O)c3ccco3)CC2)n2nc(C)c(-c3ccc(Cl)cc3)c2n1 | / | . | . | 4.1µM | .
Cc1c(/C=N/NC(N)=O)c2ccccn2c1C(=O)c1ccc(F)cc1 | . | . | . | ? | .
Cc1cc(C)cc(N=c2c([N+](=O)[O-])nn(-c3cccc(Cl)c3)n2O)c1 | . | . | / | 3.7µM | .
Cc1ccccc1C(=O)NC(=S)Nc1ncccn1 | . | . | . | ? | .
C=C(C)COc1ccc(-c2[nH]ncc2-c2ccccc2OC)c(O)c1 | . | . | 3.3µM | . | .
Cc1cccc(C(=O)O[C@@H]2[C@H](Cc3ccccc3)NS(=O)(=O)[C@H]3C[C@@H]4C=C[C@]23O4)c1 | . | . | ? | 9.28µM | /
COc1ccc(S(=O)(=O)Nc2ccc(F)cc2)cc1N(C)S(=O)(=O)c1ccc(Cl)cc1 | . | . | 5.2µM | . | .
COC(=O)C(=Cc1ccc(OCc2ccc([N+](=O)[O-])cc2)c(OC)c1)C(=O)OC | . | . | ? | . | .
O=C(CSc1ccc(-c2ccco2)nn1)NCCc1ccccc1 | . | 11µM | . | . | /
Cc1ccc(Cl)cc1N1CCN(S(=O)(=O)c2ccc3c(c2)NC(=O)C(C)C(=O)N3)CC1 (centres undefined) | . | 79.4µM | . | ? | .
COc1ccc2c(COC(=O)CCS(=O)(=O)c3ccc(C)cc3)cc(=O)oc2c1 | . | . | . | . | /
CCOc1ccc(S(=O)(=O)n2ccnc2C)cc1 | / | . | . | 12µM | ?
COc1cc(-c2nn3c(Cc4ccccc4)nnc3s2)cc(OC)c1OC | . | . | 10µM | . | .
O=S(=O)(c1ccc2c(c1)OCCO2)N1CCC(c2nc3ccc(Cl)cc3[nH]2)CC1 | . | . | 12µM | ? | .
O=C(CNC(=O)c1ccccc1)N/N=C/c1ccc([N+](=O)[O-])s1 | . | ? | ? | 4.1µM | /
O=C(CC1CCCCC1)c1c(O)c2ccccc2oc1=O | . | 50.1µM | . | . | .
CN(CCCC(=O)Nc1ccc(Br)cc1F)S(=O)(=O)c1ccccc1 | . | . | . | 6.57µM | .
CCOc1ccc(CN(C)C(=O)c2cc(S(=O)(=O)N3CCCC3)ccc2C)cc1 | . | . | 11.7µM | ? | /
SMILES | AMA1 RON2 block | Sm TGR inh | Pf growth 48h | Pf growth 96h | NS1 function inh
CCN(CC)S(=O)(=O)c1ccc(/C=C/C(=O)Nc2ccc(Br)cc2F)cc1 | . | . | 11.7µM | 5.22µM | .
Cc1ccc(S(=O)(=O)c2nc(S(=O)(=O)c3ccc(C)cc3)c(NCCCOC(C)C)s2)cc1 | / | . | / | / | /
CN(C)c1ccc(CNC(=O)CCCN2C(=O)c3cccnc3Oc3ccc(Cl)cc32)cc1 | / | . | / | / | /
COc1ccc2nc(NC(=O)c3nc(S(=O)(=O)Cc4ccc(C)cc4)ncc3Cl)sc2c1 | / | . | / | / | /
C#CCOCCOCCOCCNc1nc(N2CCN(C(=O)CCCCCCCCCCNC(=O)[C@H](CCCCN)n3cc(CCO)nn3)CC2)nc(N2CCN(C(=O)CCCCCCCCCCNC(=O)[C@H](CCCCN)n3cc(CCCC(=O)O)nn3)CC2)n1 | ? | . | ? | ? | /
C=C1[C@@H](O)[C@H](CC(C)C)N(Cc2ccccc2Br)S1(=O)=O | . | / | / | / | /
CCCc1cc(=O)n2[nH]c(NCc3c(F)cccc3Cl)nc2n1 | . | . | . | 11.7µM | .
O=C(Nc1ccc2c(c1)OCO2)c1cc(C2CCCCN2C(=O)OCCF)on1 (centres undefined) | . | / | / | / | /
COc1ccc(C(=O)Oc2cccc(Nc3ncnc4ccccc34)c2)cc1OC | . | . | . | 2.33µM | .
CN(Cc1ccccc1)S(=O)(=O)c1ccc2[nH]cc(C(=O)NCC3CCCO3)c(=O)c2c1 (centres undefined) | . | . | . | 0.93µM | .
COC(=O)C1=C(C)NC(C)=C(C(=O)OCCN2CCN(C(c3ccccc3)c3ccccc3)CC2)C1c1cccc([N+](=O)[O-])c1 (centres undefined) | / | / | 1.7µM | 2.4µM | /
CCOc1ccc(CNC(=O)C2CCN(S(=O)(=O)c3cn(C)cn3)CC2)cc1 | / | . | / | / | /
COc1ccc(CC(NC(C)=O)C(=O)NC2CCN(c3c(Cc4ccccc4)c(C)nc4ncnn34)CC2)c(OC)c1 (centres undefined) | . | . | . | . | .
CC1CCCCC1NC(=O)c1ccc(S(=O)(=O)NNC(=O)c2ccncc2)cc1 (centres undefined) | . | . | 2.08µM | . | .
CCN(c1ccccc1)S(=O)(=O)c1ccc(N2CCN(c3ccccc3O)CC2)nc1 | . | . | 6.57µM | 9.28µM | /
COc1cc(/C=C/CN2CCN(CCC(C)C)C(CCO)C2)ccc1O (centres undefined) | . | 13µM | . | . | .
COc1ccc(N2Cc3ccc(C(=O)N/N=C\c4ccc(O)cc4O)cc3C2)cc1 | / | 28µM | . | ? | .
Cc1onc(-c2c(F)cccc2Cl)c1C(=O)OCC(=O)NC(N)=O | . | . | . | . | .
CCOC(=O)c1cn(CC)c2cc3c(cc2c1=O)OCO3 | . | . | . | ? | /
CCc1nnc(NC(=O)c2ccc(S(=O)(=O)NCC(C)C)cc2)s1 | . | . | . | 1.7µM | .
O=[N+]([O-])c1ccc(C[n+]2cc(-c3ccc(Cl)c(Cl)c3)n3c2CCCCC3)cc1 | . | . | ? | ? | .
CCOCCC(=O)Nc1nnc(CCc2ccccc2)s1 | . | . | . | . | .
CCOC(=O)N1CCC(NC(=O)CS(=O)Cc2nc(-c3ccc(Cl)cc3)oc2C)CC1 (centres undefined) | . | 40µM | . | ? | .
O=C1NC(=S)NC(=O)C1=Cc1ccc2c(c1)CCN2CCCCl | . | 14.1µM | . | . | .
O=S(=O)(N=C1C=CC(=NS(=O)(=O)c2ccccc2)c2ccccc21)c1ccccc1 | . | / | / | / | /
SMILES | AMA1 RON2 block | Sm TGR inh | Pf growth 48h | Pf growth 96h | NS1 function inh
COc1ccc(C(c2nnnn2C2CCCCC2)N2CCN(c3ccccc3)CC2)cc1 (centres undefined) | / | . | 10µM | . | .
Cn1c(SCc2ccccc2Br)nc2ccccc2c1=O | . | . | . | ? | .
O=C(NCc1ccco1)c1ccc([N+](=O)[O-])o1 | . | 28µM | ? | ? | .
O=C1NCC(O)=C1C=Nc1ccccc1O | . | . | 10µM | ? | .
COc1ccc2c(c1)C(C)=CC(C)(C)N2S(=O)(=O)c1ccc(C)cc1 | . | . | ? | . | .
CC1CCN(S(=O)(=O)c2cc(C(=O)N3CCN(c4ccccc4F)CC3)n(C)c2)CC1 | / | . | / | / | /
O=C(NCCCN1CCN(c2cccc(Cl)c2)CC1)c1cnn(-c2ccc(F)cc2)c1-n1cccc1 | / | . | / | / | /
